FBW7 act: activators of human E3 ligase FBW7. Q969H0. AlphaScreen FBW7–phospho-cyclin E peptide binding, activator screen. normalized activity (activation), % at 26.1 µM. 0.13% of 650,000 active. AID 1259310; in the data active = normalized activity above about 1.9%;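 note: purified mutant Fbw7 with reduced substrate affinity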
MITF primary: blocks human microphthalmia-associated transcription factor | O75030 | AlphaScreen MITF homodimerization, bead proximity signal | inhibition, % at 2.6 µM | 0.91% of 650,000 active; in the data active = inhibition above about 50%
Target sequence (O75030 whole entry, looked up): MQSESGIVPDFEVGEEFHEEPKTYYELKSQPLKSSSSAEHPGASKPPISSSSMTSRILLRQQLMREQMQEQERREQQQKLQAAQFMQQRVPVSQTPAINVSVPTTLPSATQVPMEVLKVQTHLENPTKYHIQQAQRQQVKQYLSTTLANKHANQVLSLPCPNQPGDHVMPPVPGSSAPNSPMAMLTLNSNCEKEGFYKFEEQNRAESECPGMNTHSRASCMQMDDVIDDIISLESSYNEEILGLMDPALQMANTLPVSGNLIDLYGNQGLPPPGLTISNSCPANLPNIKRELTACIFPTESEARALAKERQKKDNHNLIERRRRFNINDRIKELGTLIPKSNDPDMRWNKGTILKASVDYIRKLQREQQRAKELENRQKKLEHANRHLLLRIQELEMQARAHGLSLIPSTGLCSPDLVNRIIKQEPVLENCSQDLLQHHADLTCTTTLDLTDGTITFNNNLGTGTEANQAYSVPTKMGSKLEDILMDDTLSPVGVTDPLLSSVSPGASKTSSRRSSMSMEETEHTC
TEAD-YAP inh: TEAD-YAP interaction inhibition; inhibition, % at 9.12 µM; HEK-TIYL cells, TEAD-Gal4/YAP UAS-luciferase luminescence; AID 1259422; 1.4% of 640,000 active; in the data active = inhibition above about 32%
GPR151 ag: activators of human GPR151. Q8TDV0. PathHunter beta-arrestin GPR151 cells, luminescence. activation, % at 11.2 µM. 1% of 650,000 active; in the data active = activation above about 4.9%
MITF inh conf: confirmation of human MITF inhibitors. 16% of 4,700 active. inhibition, % at 2.6 µM. AlphaScreen MITF homodimerization, biotin/His-MITF beads. AID 1259372. shares compounds with MITF primary;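 active = inhibition above a cutoff derived from the DMSO control wells, cut at about 28% in these data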;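 note: inhibitors lower the bead chemiluminescence by keeping MITF from dimerizing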
AS interf ctr: optically interferes with AlphaScreen signal; shares compounds with MITF primary; LysRS AlphaScreen counterscreen, signal interference, triplicate; inhibition, % at 2.6 µM; 7.6% of 4,700 active; AID 1259376;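 active = inhibition above a cutoff derived from the DMSO control wells, cut at about 30% in these data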
Hits are given with their value. Compounds with a hit are over-represented: about 3.5% of the library has one in this group of screens.

COc1cc(/C=N/c2sc3c(c2C#N)CCC3)ccc1OCC(=O)O was read as FBW7 act inactive, MITF primary inactive, TEAD-YAP inh inactive and GPR151 ag inactive.
CCOc1cc(-c2ccc(I)o2)cc(=O)c2c(C)oc(C)c12 was read as FBW7 act inactive, MITF primary 58, TEAD-YAP inh inactive, GPR151 ag inactive, MITF inh conf 37 and AS interf ctr inactive.
CC(=O)c1ccc(NC(=O)CNCC(c2ccccc2)N(C)C)cc1 (centres undefined) was read as FBW7 act inactive, MITF primary 66, TEAD-YAP inh inactive, GPR151 ag inactive, MITF inh conf inactive and AS interf ctr inactive.
For CS/C(NCc1ccncc1)=C(/C#N)C(=O)c1ccc(Cl)cc1 the results were FBW7 act inactive, MITF primary inactive, TEAD-YAP inh inactive and GPR151 ag inactive.
For O=C(N/N=C\c1cccnc1)c1cc(-c2ccc(Cl)c(Cl)c2)n[nH]1 the results were FBW7 act inactive, MITF primary inactive, TEAD-YAP inh inactive and GPR151 ag inactive.
For O=c1[nH]c2cc3ccccc3c(=O)n2c2sc3c(c12)CCCC3 the results were FBW7 act inactive, MITF primary inactive, TEAD-YAP inh inactive and GPR151 ag inactive.
CCOc1ccc(N2CCN(CC(=O)Nc3ccc(SC)cc3)C2=O)cc1 was read as FBW7 act inactive, MITF primary 61, TEAD-YAP inh inactive, GPR151 ag inactive, MITF inh conf inactive and AS interf ctr inactive.
`COc1ccccc1NC(=O)CNCCN1CCOCC1` gave FBW7 act inactive, MITF primary 86, TEAD-YAP inh inactive, GPR151 ag inactive, MITF inh conf inactive and AS interf ctr inactive.
`Cc1cc(=O)[nH]c(SCC(=O)Nc2ccc(Br)cn2)n1` gave FBW7 act inactive, MITF primary inactive, TEAD-YAP inh inactive and GPR151 ag inactive.
For Cc1cccc(NC(=O)c2ccc(NS(=O)(=O)c3ccc4[nH]cc(C(=O)O)c(=O)c4c3)cc2)c1 the results were FBW7 act inactive, MITF primary 70.1, TEAD-YAP inh inactive, GPR151 ag inactive, MITF inh conf 40.7 and AS interf ctr inactive.
For Cc1ccc2nc(CN(C)Cc3nccs3)nc(N)c2c1 the results were FBW7 act inactive, MITF primary 65, TEAD-YAP inh inactive, GPR151 ag inactive, MITF inh conf 40 and AS interf ctr 100.
Screening O=C(CSc1nc2cc(Cl)ccc2s1)Nc1ncccn1 returned FBW7 act inactive, MITF primary inactive, TEAD-YAP inh inactive and GPR151 ag inactive.
Screening Cc1cccc(C)c1OCCOCCN1CCN(C)CC1 returned FBW7 act inactive, MITF primary 64, TEAD-YAP inh inactive, GPR151 ag inactive, MITF inh conf inactive and AS interf ctr inactive.
For O=C(CNC(=O)c1ccco1)N/N=C/c1cc(I)ccc1O the results were FBW7 act inactive, MITF primary inactive, TEAD-YAP inh inactive and GPR151 ag inactive.
For Nc1nc(CSc2nnnn2-c2ccccc2)nc(Nc2ccc3ccccc3c2)n1 the results were FBW7 act inactive, MITF primary inactive, TEAD-YAP inh inactive and GPR151 ag inactive.
CCCCNC(=O)CCN1N=C(c2ccc(OC)cc2)CCC1=O was read as FBW7 act inactive, MITF primary inactive, TEAD-YAP inh inactive and GPR151 ag inactive.
`CN(C)CCCN(CCCN(C)C)Cc1ccc(F)c(F)c1` gave FBW7 act inactive, MITF primary 56, TEAD-YAP inh inactive, GPR151 ag inactive, MITF inh conf inactive and AS interf ctr inactive.
For Cc1cc(Cl)cc(Br)c1OCCNCCN(C)C the results were FBW7 act inactive, MITF primary 53, TEAD-YAP inh inactive, GPR151 ag inactive, MITF inh conf inactive and AS interf ctr inactive.
`COc1cccc(NC(=S)N(CCCN2CCC(C)CC2)Cc2cccs2)c1` gave FBW7 act inactive, MITF primary 79, TEAD-YAP inh inactive, GPR151 ag inactive, MITF inh conf inactive and AS interf ctr inactive.
CCC(=O)Nc1nc(-c2cccc(Br)c2)cs1 was read as FBW7 act inactive, MITF primary inactive, TEAD-YAP inh inactive and GPR151 ag inactive.
COc1cc(C(=O)NCCC(=O)NC2CCCCCCC2)cc(OC)c1OC was read as FBW7 act inactive, MITF primary 78, TEAD-YAP inh inactive, GPR151 ag inactive, MITF inh conf inactive and AS interf ctr inactive.
Cc1ncc(CO)c(/C=N/NC(=S)Nc2ccc(F)cc2)c1O was read as FBW7 act inactive, MITF primary 85, TEAD-YAP inh inactive, GPR151 ag inactive, MITF inh conf inactive and AS interf ctr inactive.
CCOC(=O)C1CCN(C(=O)COc2ccc(Cl)c(C)c2)CC1 was read as FBW7 act inactive, MITF primary inactive, TEAD-YAP inh inactive and GPR151 ag inactive.
For Cc1cc(NC(=O)c2ccccc2)ccc1-c1cc2ccccc2oc1=O the results were FBW7 act inactive, MITF primary inactive, TEAD-YAP inh inactive and GPR151 ag inactive.
Screening COc1ccc(C2=NS(=O)(=O)N(C)C(C(=O)Nc3ccc(F)cc3F)=C2)cc1OC returned FBW7 act inactive, MITF primary inactive, TEAD-YAP inh inactive and GPR151 ag inactive.
Screening CCCNC(=O)CCS(=O)(=O)c1cc2c(cc1Cl)NC(=O)CO2 returned FBW7 act inactive, MITF primary inactive, TEAD-YAP inh inactive and GPR151 ag inactive.
For O=C(NNc1cccc(Cl)c1)C(c1ccccc1)c1ccccc1 the results were FBW7 act inactive, MITF primary inactive, TEAD-YAP inh inactive and GPR151 ag inactive.
For CCOc1ccc(CN2CCN(S(=O)(=O)c3ccc(OC)cc3)CC2)cc1 the results were FBW7 act inactive, MITF primary 57.3, TEAD-YAP inh inactive, GPR151 ag inactive, MITF inh conf inactive and AS interf ctr inactive.
`COC(=O)c1c(NC(=O)CCN2CCN(C)CC2)sc2c1CCC2` gave FBW7 act inactive, MITF primary 90, TEAD-YAP inh inactive, GPR151 ag inactive, MITF inh conf inactive and AS interf ctr inactive.
CCOc1ccccc1OCCN1CC(C)CC(C)C1 (centres undefined) was read as FBW7 act inactive, MITF primary 78, TEAD-YAP inh inactive, GPR151 ag inactive, MITF inh conf inactive and AS interf ctr inactive.
`c1ccc(CN2CCC(NCc3ccc(-n4ccnc4)cc3)CC2)cc1` gave FBW7 act inactive, MITF primary 51, TEAD-YAP inh inactive, GPR151 ag inactive, MITF inh conf inactive and AS interf ctr inactive.
Screening COc1ccccc1N1CCN(C(=S)NCCN(C)C)CC1 returned FBW7 act inactive, MITF primary 77, TEAD-YAP inh inactive, GPR151 ag inactive, MITF inh conf inactive and AS interf ctr inactive.
`CN1C(=N)N(c2nc(N(C)C)nc(N(C)C)n2)CC1=O` gave FBW7 act inactive, MITF primary inactive, TEAD-YAP inh inactive and GPR151 ag inactive.
For C1=CC2CC1CC2CN1CCN(C2CCC(c3ccccc3)CC2)CC1 (centres undefined) the results were FBW7 act inactive, MITF primary 63.0, TEAD-YAP inh inactive, GPR151 ag inactive, MITF inh conf inactive and AS interf ctr inactive.
CC(NC(=O)CCl)c1ccc2c(c1)CCCC2 (centres undefined) was read as FBW7 act inactive, MITF primary inactive, TEAD-YAP inh inactive and GPR151 ag inactive.
